Compound activity deposited in PubChem BioAssay by Broad Institute.
PDI inh: PDI (human) enzyme inhibition; P07237; PDI insulin aggregation turbidity, A650, 90 min; AID 588391; inhibition, % at 10 µM; hit rate 0.052% among 350,000;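 active = mean inhibition across replicates of 30% or more, whatever share of single replicates reach that level; inconclusive = mean inhibition below 30% while every single replicate reaches 30%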
ERp5 inh: inhibitors of human ERp5; inhibition, % at 9.99 µM; Q15084; hit rate 0.05% among 350,000; ERp5 insulin aggregation, absorbance 650 nm, 90 min;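 active = mean replicate inhibition above about 25%, with every replicate also reaching it, limit read from the data, passing the limit was not always enough; inconclusive = only one of those two criteria met; inactive = neither criterion met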
Target sequence (Q15084 whole entry, looked up): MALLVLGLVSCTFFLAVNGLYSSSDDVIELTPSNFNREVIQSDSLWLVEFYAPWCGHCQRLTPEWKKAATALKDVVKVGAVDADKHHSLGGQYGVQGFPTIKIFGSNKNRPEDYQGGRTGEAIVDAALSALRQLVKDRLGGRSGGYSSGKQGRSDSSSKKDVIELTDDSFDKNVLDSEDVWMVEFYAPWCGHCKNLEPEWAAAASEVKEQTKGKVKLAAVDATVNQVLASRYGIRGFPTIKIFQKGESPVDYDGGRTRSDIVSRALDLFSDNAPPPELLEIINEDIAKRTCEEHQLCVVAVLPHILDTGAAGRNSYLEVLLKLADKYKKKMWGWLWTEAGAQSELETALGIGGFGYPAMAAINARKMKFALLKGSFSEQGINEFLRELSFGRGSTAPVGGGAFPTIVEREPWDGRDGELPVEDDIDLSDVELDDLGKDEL
SIRT5 inh: inhibitors of human sirtuin-5 desuccinylase | inhibition, % at 15 µM | hit rate 1.1% among 330,000 | Purified SirT5, succinyl-peptide AMC, trypsin-coupled fluorescence | AID 652115 | Q9NXA8; in the data active = inhibition above about 15%; inconclusive = no clear call, values can overlap the other calls
HDAC3 inh: blocks human histone deacetylase 3; O15379; recombinant HDAC3, fluorogenic peptide/trypsin coupled, fluorescence; inhibition, % at 8.3 µM; hit rate 0.15% among 320,000; in the data active = inhibition above about 26%, passing the limit was not always enough; inconclusive = no clear call, values can overlap the other calls
ERAP1 HTS inh: inhibitors of human ERAP1 aminopeptidase | Q9NZ08 | recombinant ERAP1, Leu-AMC fluorescence, 60 min | inhibition, % at 10.7 µM | hit rate 0.15% among 340,000 | AID 652197;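 active = mean replicate inhibition of at least 30%, or all replicates individually reaching that 30% level; inactive = mean below 30% and not every replicate reaching it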;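 note: 0% = neutral control wells and 100% = L-leucinethiol positive control wells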
Starred values were filed as active, the others as inactive; ? = inconclusive; nt = not tested or not shown. The full list was thinned out, with hits kept by preference.

SMILES | PDI inh | ERp5 inh | SIRT5 inh | HDAC3 inh | ERAP1 HTS inh
Cc1ccc(NC(=O)Cn2nnc(C(=O)Nc3ccc(F)c(Cl)c3)c2N)cc1 | -10 | nt | -1 | -8 | -2
CC(C)NC(=O)Nc1ccc2c(c1)CC(=O)N([C@H](C)CO)C[C@H](C)[C@H](CN(C)C(=O)NC1CCCCC1)O2 | nt | -1 | 1 | nt | -3
CCOc1ccc(Nc2nc3cc(S(=O)(=O)CC)ccc3o2)cc1 | 11 | -3 | 18* | 3 | nt
C[C@H](CO)N1C[C@H](C)[C@@H](CN(C)C(=O)Nc2cc(F)ccc2F)Oc2cc(C#CC3CCCC3)ccc2S1(=O)=O | nt | 6 | 10 | nt | 0
C/C=C/c1cnc2c(c1)C(=O)N([C@H](C)CO)C[C@@H](C)[C@@H](CN(C)C(=O)Nc1ccc(OC)cc1)O2 | nt | 7 | 2 | nt | -1
C[C@@H]1CN([C@@H](C)CO)C(=O)Cc2cc(NC(=O)Cc3ccccc3)ccc2O[C@H]1CN(C)C(=O)Nc1ccc(C(F)(F)F)cc1 | nt | -2 | -2 | nt | -2
C[C@@H]1CN([C@H](C)CO)C(=O)c2ccccc2-c2ccccc2CO[C@H]1CN(C)S(=O)(=O)c1cccs1 | nt | 2 | 18* | nt | -2
Cc1ccc(-n2sc3ccccc3c2=O)cc1 | 11 | nt | nt | 52* | nt
Cc1cc(C)n2nc(C(=O)Nc3ccc4c(c3)CCC4)nc2n1 | 1 | 3 | 15* | 2 | 3
C[C@@H]1CN([C@H](C)CO)C(=O)Cc2cc(NC(=O)Nc3cccc4ccccc34)ccc2O[C@H]1CN(C)C(=O)Nc1cccc2ccccc12 | nt | 15 | 6 | nt | -2
CCOc1ccc(CCN2C(=O)C(=O)N([C@@H](CC(C)C)CN3CCC[C@H]3CN3C(=O)C(=O)NC[C@@H]3Cc3ccccc3)C[C@@H]2Cc2ccc(O)cc2)cc1 | nt | -4 | -1 | nt | nt
C(=N/Nc1nccs1)/c1cccnc1 | 4 | 4 | 19* | -4 | 13
O=C(COc1ccc(Cc2ccccc2)cc1)c1ccc(F)cc1 | -3 | 0 | 16* | 2 | -1
C[C@@H]1CN([C@H](C)CO)C(=O)c2cc(NC(=O)NC3CCCCC3)ccc2O[C@@H](C)CCCCO[C@@H]1CN(C)Cc1ccccc1 | nt | 4 | 4 | nt | -1
C[C@@H]1O[C@@H](O[C@@H]2C(=O)c3c(O)cc(O)cc3O[C@H]2c2ccc(O)c(O)c2)[C@H](O)[C@H](O)[C@H]1O | 44* | -1 | nt | -1 | -1
COc1ccc(N2CCN(C(=O)c3cc4cc(Cl)ccc4[nH]3)CC2)cc1 | 8 | 4 | 18* | -3 | -1
CC=Cc1ccc2n(c1=O)C[C@H]1[C@H](CO)[C@@H](C(=O)N[C@H](C)c3ccccc3)[C@@H]2N1CC1CC1 (mixture of isomers) | nt | 2 | 0 | nt | 0
CCCCN(C(=O)c1ccc([N+](=O)[O-])o1)c1c(N)n(CC(C)C)c(=O)[nH]c1=O | 1 | 1 | -4 | 0 | 87*
O=C1CN(S(=O)(=O)Cc2ccccc2)C[C@@H]2[C@H](c3ccc(C#Cc4cccc(F)c4)cc3)[C@H](CO)N12 | nt | 3 | 17* | nt | 1
O=C(/C=C/c1cccnc1)c1cccc(O)c1 | 44* | 4 | -8 | 6 | -3
NNC(=O)c1ccccc1-n1cccc1 | -11 | 0 | 22* | -8 | 3
COC(=O)[C@H]1[C@H](CO)[C@H]2Cn3c(ccc(C4=CCCCC4)c3=O)[C@H]2N1C(=O)C1CCCC1 | nt | -4 | 2 | nt | 2
CCCC(=O)N1CC2(CN(S(=O)(=O)CC)C2)c2c(n(C)c3cc(OC)ccc23)[C@H]1CO | nt | -1 | nt | nt | -2
C[C@H](CO)N1C[C@H](C)[C@H](CN(C)C(=O)NC2CCCCC2)OCCCC[C@H](C)Oc2ccc(NC(=O)NC3CCCCC3)cc2C1=O | nt | 6 | 5 | nt | 1
C[C@H](CO)N1C[C@H](C)[C@H](CN(C)S(=O)(=O)c2cccc(F)c2)Oc2ncc(C#CC3CCCCC3)cc2C1=O | nt | -1 | 21* | nt | 1
SMILES | PDI inh | ERp5 inh | SIRT5 inh | HDAC3 inh | ERAP1 HTS inh
C[C@H]1CN([C@@H](C)CO)S(=O)(=O)c2ccc(C#CC3CCCC3)cc2O[C@@H]1CN(C)C(=O)Nc1cc(F)ccc1F | nt | 6 | 20* | nt | -4
CCC(=O)N1CC[C@@H]2[C@@H](CO)N(C)c3ccc(-c4ccccc4)cc3[C@@H]21 | nt | -1 | 0 | nt | 1
C[C@H](O)C#Cc1ccc2c(c1)O[C@@H](CN(C)C(=O)c1ccccc1)[C@H](C)CN([C@H](C)CO)S2(=O)=O | nt | 5 | -4 | nt | -1
CCn1c(SC)nnc1-c1nn(-c2ccccc2)ccc1=O | 5 | 2 | -2 | -8 | 103*
c1ccc2c(CN3CCOCC3)csc2c1 | 3 | 3 | 1 | 4 | 1
COC(=O)CCCCCCCCCC[N+]1(C)CCCCC1 | 19 | nt | nt | 13 | nt
COc1ccc(S(=O)(=O)Nc2ccc3c(c2)C(=O)N([C@H](C)CO)C[C@H](C)[C@H](CN(C)S(=O)(=O)c2cccs2)OCCCC[C@H](C)O3)cc1 | nt | 5 | 18* | nt | 5
